In PubChem BioAssay (Tox21):
Values joined by “and” are separate entries in the source; they are usually repeats but may differ in a detail not shown here. Equal entries are not always repeated. Results filed as inconclusive are left out. Active and inactive are the calls of the source. Unless noted, calls follow the shape of the dose curve; as a rule, active = well fitted curve in the direction sought with a large enough effect in the repeat runs; inconclusive = weak or mixed curves; inactive = no such curve, though single readings can be large; an effect the other way counts as inactive or inconclusive.

Tests used:
[1] = qHTS assay to identify small molecule antagonists of the peroxisome proliferator-activated receptor delta (PPARd) signaling pathway - cell viability counter screen (AID 743213); also: nearly all actives have a fitted effect of over 50% in size; also: potency is read from the fitted curve at half-maximal effect
Outline: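 In this counter screen, HEK293H cells carrying a UAS-beta-lactamase reporter are co-treated with test compounds and 300 nM L165041 (final) for 17 h at 37 C; cell viability is quantified by CellTiter-Glo luminescence.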

[2] = qHTS assay to identify small molecule agonists of the farnesoid-X-receptor (FXR) signaling pathway - cell viability counter screen (AID 743218); also: nearly all actives have a fitted effect of over 45% in size; also: potency is read from the fitted curve at half-maximal effect
Outline: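 Luminescence from CellTiter-Glo, read after 30 min at RT, reports viability of GeneBLAzer FXR-UAS-bla HEK 293T cells treated 16 h with compounds in the wells used for the beta-lactamase reporter.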

[3] = qHTS assay to identify small molecule antagonists of the farnesoid-X-receptor (FXR) signaling pathway - cell viability counter screen (AID 743221; active = well fitted cell-killing curve with a large enough effect in the repeat runs, not every such curve was filed as active; also: nearly all actives have a fitted effect of over 50% in size; also: potency is read from the fitted curve at half-maximal effect)
Outline: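 Luminescence from CellTiter-Glo measures cytotoxicity in GeneBLAzer FXR-UAS-bla HEK 293T cells. Cells were exposed to compounds with 50 uM chenodeoxycholic acid (final) for 16 h at 37 C, in wells also used for the reporter readout.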

[4] = qHTS assay to identify small molecule agonists of the vitamin D receptor (VDR) signaling pathway - cell viability counter screen (AID 743224); also: nearly all actives have a fitted effect of over 50% in size; also: potency is read from the fitted curve at half-maximal effect
Outline: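 Cytotoxicity counter screen: VDR-bla cells, 16 h compound exposure at 37C, 5% CO2; CellTiter-Glo luminescence, 30 min RT, same wells as bla read.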

[5] = target: Vitamin D3 receptor (Homo sapiens) (UniProt P11473); assay: qHTS assay to identify small molecule agonists of the vitamin D receptor (VDR) signaling pathway (AID 743222; calls by dose curve; also: potency is read from the fitted curve at half-maximal effect)
Outline: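 Beta-lactamase reporter readout (LiveBLAzer B/G FRET, 2 h RT) in VDR-bla cells after 16 h compound treatment at 37C, 5% CO2; cells pre-incubated 4 h before pin transfer of DMSO solutions.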

[6] = target: Vitamin D3 receptor (Homo sapiens) (UniProt P11473); assay: qHTS assay to identify small molecule antagonists of the vitamin D receptor (VDR) signaling pathway (AID 743223; active = well fitted inhibition curve with a large enough effect in the signal ratio in the repeat runs, not every such curve was filed as active; the % refers to the signal ratio)
Outline: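 Antagonist mode uses 1alpha,25-dihydroxyvitamin D3 at 3 nM final as stimulus. VDR-bla cells receive compounds in DMSO, incubate 16 h at 37C, then a beta-lactamase FRET substrate for 2 h at room temperature before fluorescence measurement.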

[7] = target: Peroxisome proliferator-activated receptor delta (Homo sapiens) (UniProt Q03181); assay: qHTS assay to identify small molecule antagonists of the peroxisome proliferator-activated receptor delta (PPARd) signaling pathway (AID 743215; active = well fitted inhibition curve with a large enough effect in the signal ratio in the repeat runs, not every such curve was filed as active; the % refers to the signal ratio;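 also: cells stimulated with agonist L165041 at 300 nM final during compound exposure; potency is read from the fitted curve at half-maximal effect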)
Outline: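 HEK293H GeneBLAzer PPARd UAS-bla reporter cells; cpd + L165041 300 nM final, 17 h 37 C; LiveBLAzer B/G FRET substrate 2 h RT; fluorescence intensity read-out. Antagonist mode.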

Sequence of Vitamin D3 receptor (Homo sapiens) (P11473 whole entry, looked up): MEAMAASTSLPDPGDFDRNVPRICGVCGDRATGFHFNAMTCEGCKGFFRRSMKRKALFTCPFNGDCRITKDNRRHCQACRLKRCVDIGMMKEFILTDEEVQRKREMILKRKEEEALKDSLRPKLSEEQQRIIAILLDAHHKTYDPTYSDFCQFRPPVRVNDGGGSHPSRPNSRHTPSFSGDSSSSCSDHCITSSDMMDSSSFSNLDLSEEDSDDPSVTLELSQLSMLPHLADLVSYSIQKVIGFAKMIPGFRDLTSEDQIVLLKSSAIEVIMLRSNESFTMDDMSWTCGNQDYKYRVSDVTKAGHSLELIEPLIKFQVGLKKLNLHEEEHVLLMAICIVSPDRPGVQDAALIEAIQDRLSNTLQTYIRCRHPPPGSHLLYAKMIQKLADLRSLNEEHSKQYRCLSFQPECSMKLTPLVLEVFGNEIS
Sequence of Peroxisome proliferator-activated receptor delta (Homo sapiens) (Q03181 whole entry, looked up): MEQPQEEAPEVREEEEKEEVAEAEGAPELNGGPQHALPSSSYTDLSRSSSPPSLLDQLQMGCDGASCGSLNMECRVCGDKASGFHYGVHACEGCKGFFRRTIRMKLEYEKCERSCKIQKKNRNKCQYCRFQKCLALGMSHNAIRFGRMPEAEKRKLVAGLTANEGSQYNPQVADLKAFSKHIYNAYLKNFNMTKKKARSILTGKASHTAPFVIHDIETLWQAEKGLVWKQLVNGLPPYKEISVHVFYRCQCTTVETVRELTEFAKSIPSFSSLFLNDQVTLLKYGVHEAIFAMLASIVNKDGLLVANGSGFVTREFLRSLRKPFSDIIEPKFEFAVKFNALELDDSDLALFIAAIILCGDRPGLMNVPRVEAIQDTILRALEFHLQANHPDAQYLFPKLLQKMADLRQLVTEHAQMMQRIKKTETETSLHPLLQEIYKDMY

Compound | Potency [1] | Potency [2] | Potency [3] | Potency [4] | Potency [5] | Potency [6] | Potency [7]
CCN(CC)C(=S)[S-].CCN(CC)C(=S)[S-].[Zn+2] | 0.433 µM (active) | 3.44 µM (active) | 6.86 µM (active) | 0.217 µM (active) |  |  | 
CCOCn1c(-c2ccc(Cl)cc2)c(C#N)c(Br)c1C(F)(F)F | 30.9 µM (active) | 12.3 µM (active) | 27.5 µM (active) | 3.47 µM (active) |  |  | 
N#CC(Cl)Cl | inactive | inactive | inactive | inactive | inactive | inactive | 
O=CC(Br)(Br)Br | 48.8 µM (active) | 13.8 µM (active) | 24.5 µM (active) | 17.3 µM (active) |  |  | 
CN(C)C(=S)S | 5.45 µM (active) and 7.76 µM (active) | 0.386 µM (active) | 612 nM (active) and 4.36 µM (active) |  |  | inactive | 
Clc1ccc(COC(Cn2ccnc2)c2ccc(Cl)cc2Cl)cc1 (stereo not given) | 40.7 µM (active) and 24.4 µM (active) | 32.3 µM (active) and 19.4 µM (active) and 26.6 µM (active) | 40.7 µM (active) and 17.3 µM (active) and 26.6 µM (active) |  |  |  | 
c1ccc2cc3c(cc2c1)-c1cccc2cccc-3c12 | inactive | inactive | inactive |  |  |  | 
CCOc1cc(C(C)(C)C)ccc1C1COC(c2c(F)cccc2F)=N1 (stereo not given) | 33.4 µM (active) | 33.4 µM (active) | 29.7 µM (active) |  |  |  | 29.7 µM (active)
CN(C)S(=O)(=O)N(SC(F)(Cl)Cl)c1ccccc1 | 27.5 µM (active) | 38.9 µM (active) | 43.6 µM (active) |  |  |  | 
CCCOCC(=Nc1ccc(Cl)cc1C(F)(F)F)n1ccnc1 | 21.9 µM (active) | 17.4 µM (active) | 21.9 µM (active) | 7.76 µM (active) | 34.6 µM (active) |  | 
